# Assay outcomes: PubChem BioAssay, NMMLSC
# Hits are enriched below; roughly 3.5% of the tested compounds scored in any of these assays.
# Anthrax LF inh2 – Bacillus anthracis LF protease inhibitors, primary screen, biochemical, multiplex microsphere, MLPCN library; Lethal factor (Bacillus anthracis), P15917; multiplex microsphere protease cleavage assay; inhibition, % at 10 µM; hit rate 0.12% among 360,000; AID 588501, 2011; also: plate controls were buffer without enzyme for full effect and enzyme alone for no effect
# Target sequence (P15917 whole entry, looked up): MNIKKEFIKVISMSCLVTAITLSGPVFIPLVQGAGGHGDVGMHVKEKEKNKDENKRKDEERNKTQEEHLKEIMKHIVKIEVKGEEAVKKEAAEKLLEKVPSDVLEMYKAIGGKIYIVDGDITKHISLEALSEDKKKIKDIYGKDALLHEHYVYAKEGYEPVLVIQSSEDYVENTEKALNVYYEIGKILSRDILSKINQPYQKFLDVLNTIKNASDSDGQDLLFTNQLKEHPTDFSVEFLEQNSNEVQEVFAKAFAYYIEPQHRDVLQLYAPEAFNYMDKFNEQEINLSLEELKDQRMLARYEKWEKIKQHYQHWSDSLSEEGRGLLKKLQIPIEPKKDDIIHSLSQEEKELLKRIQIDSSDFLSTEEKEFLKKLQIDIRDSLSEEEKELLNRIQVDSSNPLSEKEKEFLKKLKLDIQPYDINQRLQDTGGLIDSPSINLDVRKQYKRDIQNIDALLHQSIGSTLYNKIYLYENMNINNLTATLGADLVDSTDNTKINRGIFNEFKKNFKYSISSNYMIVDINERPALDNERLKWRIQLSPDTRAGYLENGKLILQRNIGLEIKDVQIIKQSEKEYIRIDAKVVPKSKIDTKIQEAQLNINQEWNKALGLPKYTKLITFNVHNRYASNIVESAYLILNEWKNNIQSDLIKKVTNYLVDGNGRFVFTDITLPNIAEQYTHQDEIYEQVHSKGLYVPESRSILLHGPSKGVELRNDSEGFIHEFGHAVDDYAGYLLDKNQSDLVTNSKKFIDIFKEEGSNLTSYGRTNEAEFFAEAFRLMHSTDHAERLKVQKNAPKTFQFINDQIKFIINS
# BoNT-F LC inh – BoNT/F light chain protease inhibitors, primary screen, biochemical, flow cytometry, MLPCN library | Botulinum neurotoxin type F light chain protease (Clostridium botulinum) | Multiplex microsphere protease cleavage assay | inhibition, % at 10 µM | hit rate 0.22% among 360,000 | AID 588497, 2011; in the data active = inhibition above about 35%, passing the limit was not always enough; inconclusive = no clear call, values can overlap the other calls; also: plate controls were buffer without enzyme for full effect and enzyme alone for no effect
# Bead autofluor – counter-screen for toxin protease inhibitors: compound fluorescence; fluorescence intensity (no concentration beside the values); hit rate 3.1% among 360,000; compound autofluorescence counterscreen, microsphere flow cytometry; stronger effect = higher value; in the data active = fluorescence intensity above about 16000; inconclusive = no clear call, values can overlap the other calls
# BoNT A protease – BoNT/A light chain protease inhibitors, primary screen, biochemical, flow cytometry, MLPCN library; Botulinum neurotoxin type A light chain protease (Clostridium botulinum A str. ATCC 3502); multiplex microsphere protease substrate cleavage; inhibition, % at 10 µM; hit rate 0.17% among 360,000; AID 588499, 2011; also: plate controls were buffer without enzyme for full effect and enzyme alone for no effect
# BoNTA LC inh 1 – BoNT/A light chain protease inhibitors, confirmation, biochemical, flow cytometry, cherry pick 1 | hit rate 3% among 720 | inhibition, % at 10 µM | shares compounds with BoNT-F LC inh | AID 602139, 2011 | multiplex microsphere protease assay; in the data active = inhibition above about 32%
# BoNT-F LC CP1 – BoNT/F light chain protease inhibitors, confirmation, biochemical, flow cytometry, cherry pick 1; shares compounds with BoNT-F LC inh; AID 602140, 2011; multiplex microsphere protease cleavage assay; 720 tested, under 10 active; inhibition, % at 10 µM; call rule not given here
# Anthrax LF CP1 – Bacillus anthracis LF protease inhibitors, confirmation, biochemical, multiplex microsphere, cherry pick 1; shares compounds with BoNT-F LC inh; inhibition, % at 10 µM; multiplex microsphere protease cleavage assay; AID 602142, 2011; 720 tested, under 10 active; call rule not given here
# BoNTA LC inh 2 – BoNT/A light chain protease inhibitors, confirmation, biochemical, flow cytometry, cherry pick 2 | hit rate 10% among 150 | shares compounds with BoNT A protease | inhibition, % at 10 µM | multiplex microsphere protease cleavage assay; in the data active = inhibition above about 24%
# Anthrax LF CP2 – Bacillus anthracis LF protease inhibitors, confirmation, biochemical, multiplex microsphere; shares compounds with BoNT A protease; multiplex microsphere protease cleavage assay; inhibition, % at 10 µM; hit rate 7% among 150; AID 602327, 2012; in the data active = inhibition above about 25%
# BoNT-F LC CP2 – BoNT/F light chain protease inhibitors, confirmation, biochemical, flow cytometry, cherry pick 2 | shares compounds with BoNT A protease | multiplex microsphere protease cleavage assay | inhibition, % at 10 µM | hit rate 7% among 150 | AID 602336, 2012; in the data active = inhibition above about 25%
# Numbers without * were called inactive; ? = inconclusive. Rule as the data show it, unless noted: active = inhibition above about 30%; inconclusive = no clear call, values can overlap the other calls; inactive = below that.
SMILES,Anthrax LF inh2,BoNT-F LC inh,Bead autofluor,BoNT A protease,others
Cc1cccc(C)c1NC(=O)C(c1ccccc1OC(F)(F)F)N1CCN(c2ccc(F)cc2)CC1 (stereo not drawn),8.7,-0.9,5533,-0.6,
Cc1ccc(CCC(=O)Nc2ccc(Cl)cc2Cl)o1,-4.8,-2.8,3523,-0.5,
COc1ccccc1N1CCN(c2ccc3c(c2)S(=O)(=O)c2cccc(C(=O)NCc4cccc(F)c4)c2C3=O)CC1,-10.5,-2.6,3870,0.3,BoNTA LC inh 2=1.5;Anthrax LF CP2=-2.5;BoNT-F LC CP2=-3.5
c1csc(-c2nc3nc4ccccc4nc3n2Cc2ccc3c(c2)OCO3)c1,34.4*,25.2,2888,50.9*,BoNTA LC inh 1=8.4;BoNT-F LC CP1=-8.5;Anthrax LF CP1=4.0
Cc1nc(C(=O)Nc2ccc(Cl)cc2Cl)nn1-c1cc(OC(C)C)c(Cl)cc1Cl,5.9,7.3,9951,0.0,
COc1ccc(S(=O)(=O)N(CC(C)C)C2CCS(=O)(=O)C2)cc1OC (stereo not drawn),4.2,4.6,3926,1.1,
c1ccc(Cc2c(C3CCCCC3)nc3c4ccccc4ccn23)cc1,-5.5,-6.5,4327,0.5,
O=C(NNC(=O)c1cncc(Br)c1)c1ccncc1,0.0,3.5,6439,-3.4,
c1ccc(-c2cn3nc(-c4ccccc4)c(-c4ccccc4)nc3n2)cc1,45.9*,23.7,5284,75.8*,BoNTA LC inh 1=61.9*;BoNT-F LC CP1=11.3;Anthrax LF CP1=28.3
COc1cccc(C(=O)OCC(=O)c2c[nH]c3ccccc23)c1OC,2.6,7.1,2872,0.8,BoNTA LC inh 2=1.4;Anthrax LF CP2=-1.4;BoNT-F LC CP2=-1.7
O=C(OCC(=O)c1c[nH]c2ccccc12)c1cccc([N+](=O)[O-])c1,39.2*,-11.5,5658,33.4*,BoNTA LC inh 2=14.5;Anthrax LF CP2=13.7;BoNT-F LC CP2=-0.4
CCn1cc(CNC(=O)c2c(-c3c(Cl)cccc3Cl)noc2C)c(C)n1,1.7,35.3*,2081,4.2,BoNTA LC inh 1=-0.8;BoNT-F LC CP1=-6.4;Anthrax LF CP1=-1.8
CSc1ccc(C(=O)C2CCCN(CCCn3cccn3)C2)cc1 (stereo not drawn),-0.2,37.2*,2175,3.4,BoNTA LC inh 1=0.1;BoNT-F LC CP1=0.4;Anthrax LF CP1=7.4
COc1ccc(CC(=O)OCC(=O)c2c[nH]c3ccccc23)cc1,24.3,-8.4,9727,52.7*,BoNTA LC inh 2=14.5;Anthrax LF CP2=11.6;BoNT-F LC CP2=-4.0
O=C(CCC(=O)Nc1ccccc1Cl)NNC(=O)NC1CCCCC1,-1.9,-3.4,4607,0.2,
OC(c1ccc(Cl)cc1)c1ncc(-c2ccc(Oc3ccccc3)cc2)[nH]1 (stereo not drawn),-3.8,-4.7,2966,-0.5,
CN(C)CCCNC(=O)C[C@H]1C[C@H](C(=O)N2CCCCC2)[C@@]2(C)c3[nH]c4cc(CCC(=O)N(C)C)ccc4c3CCN2C1=O,0.7,0.2,4034,-0.3,
CCCNC(=O)C(Cc1ccccc1)NC(=O)c1ccccc1 (stereo not drawn),2.9,3.1,3413,-0.1,
Cc1nc(C)c(-c2ccn(C(=O)NC(C)C)n2)s1,3.2,38.3*,3164,0.8,BoNTA LC inh 1=1.7;BoNT-F LC CP1=-2.0;Anthrax LF CP1=2.6
Cc1cc2cc(CNS(=O)(=O)c3ccccc3)ccc2n1C,-64.2,-103.4,1735,83.3*,BoNTA LC inh 2=22.7;Anthrax LF CP2=14.4;BoNT-F LC CP2=-26.4
COc1ccc(C(CC(=O)Nc2cc(C)ccn2)N2Cc3ccccc3C2=O)cc1 (stereo not drawn),5.7,109.9*,3901,5.7,BoNTA LC inh 1=1.0;BoNT-F LC CP1=0.2;Anthrax LF CP1=-2.2
O=C(COC(=O)c1n[nH]c(=O)c2ccccc12)Nc1ccccc1,-5.0,9.4,5013,3.5,
O=C(c1ccco1)n1nc(-c2ccccc2)nc1SCc1ccccc1,-7.8,3.9,?,0.0,
Cc1c(NS(=O)(=O)c2ccc(N)cc2)c(=O)n(-c2ccccc2)n1C,-2.2,-6.9,3147,0.3,
CCOc1ccc(S(=O)(=O)N(CC)CC(=O)NCc2ccncc2)cc1C,-1.8,14.1,3670,-1.2,
SMILES,Anthrax LF inh2,BoNT-F LC inh,Bead autofluor,BoNT A protease,others
NC(=O)C1CCN(C(=O)c2cc(-c3ccc(Cl)s3)nc3ccccc23)CC1,-4.3,-6.5,2929,-0.1,
CSc1ccc(OC2(C)CCN(Cc3ccc4c(c3)OCCO4)C2)cc1 (stereo not drawn),-7.7,-12.1,4104,-0.6,
COc1ccccc1NC(=O)CSc1ccc2nnc(CCNC(=O)c3ccccc3)n2n1,4.6,-3.7,4415,-0.1,
Cc1ccc(-n2ncc3c(NCc4ccccc4)ncnc32)cc1,-8.1,-7.0,2961,0.1,
Cc1[nH]c2ccccc2c1C(=O)COC(=O)c1ccccc1O,0.3,-2.4,3305,-0.9,BoNTA LC inh 2=5.2;Anthrax LF CP2=4.1;BoNT-F LC CP2=15.7
CCCn1c(CCNc2nc(-c3cccc(Br)c3)cs2)nc2ccccc21,-1.4,1.1,3588,0.1,
C/C(=N\NC(=O)c1cc2ccccc2cc1O)c1ccc(C)o1,-0.4,-10.0,5704,0.4,
CC1(C(=O)NCC2CC2)Cc2c(-c3ccc4c(c3)OCO4)ccnc2O1 (stereo not drawn),-3.3,-0.2,2947,-0.3,
Cc1cc2ccccc2n1CCNC(=O)Cc1cccc2ccccc12,-124.0,-115.9,1162,55.2*,BoNTA LC inh 2=11.7;Anthrax LF CP2=10.0;BoNT-F LC CP2=-4.7
COc1ccc(NC(=O)CCC(=O)N2CCC(c3ccccc3)=N2)cc1S(=O)(=O)N1CCCCC1,-13.7,-11.0,3707,-0.3,
COc1ccccc1NC(=O)Cn1nnc(C(=O)Nc2ccccc2)c1N,0.0,10.9,3147,0.0,
CCN(CC)c1ccc(C(=O)NC(=S)N2CCN(Cc3ccc4c(c3)OCO4)CC2)cc1,5.6,51.4*,22907*,-12.8,BoNTA LC inh 1=-11.9;BoNT-F LC CP1=-5.3;Anthrax LF CP1=-2.9
CCN(CC(=O)NCc1ccc(F)cc1)C(=O)CN1CCN(c2ccc(OC)cc2)CC1,-9.5,?,3928,-0.2,
Cc1ccc(C(=O)Nc2c3c(nn2C(C)(C)C)CS(=O)(=O)C3)cc1[N+](=O)[O-],1.5,4.3,4141,1.4,
O=S(=O)(Nc1ccc(Cl)nn1)c1ccccc1,0.0,38.3*,4098,5.8,BoNTA LC inh 1=-2.0;BoNT-F LC CP1=-1.3;Anthrax LF CP1=-2.6
CCOC(=O)C(C#N)(Cc1ccc2ccccc2n1)Cc1ccc2ccccc2n1,-1.0,-2.8,3517,-0.7,
Cc1cc(C)cc(N2C(=O)NC(=O)/C(=C\c3cccn3-c3ccccc3)C2=O)c1,31.0*,67.5*,6580,6.5,BoNTA LC inh 1=-0.4;BoNT-F LC CP1=-3.1;Anthrax LF CP1=3.1
